High-throughput results deposited in PubChem by National Center for Advancing Translational Sciences (NCATS).
In the library only some 17% were active in any assay of this set; here they are far more common.
DT40 TDP1 no CPT = qHTS for Inhibitors of human tyrosyl-DNA phosphodiesterase 1 (TDP1): qHTS in cells in absence of CPT; DT40 Tdp1-/- hTDP1 cells, no CPT, ATP luminescence, 48 h; Potency, µM (titrated, usually from 46.2 µM), actives largely listed as inhibitors; 15% of 420,000 active; AID 686978, 2013; also: nearly all actives have a fitted effect of over 55% in size
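Camptothecin absent (DMSO only). Human TDP1-complemented DT40 knockout cells, 400 cells/well, 37 °C for minimum 48 hr; ATP measured via CellTiter-Glo, 30 min dark incubation, luminescence.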
ATXN viability = cell viability loss in ATXN counter-screen. S2 cells (HEK-293 line with an ATXN2-luciferase reporter) viability, CellTiter-Fluor protease fluorescence, 24 h. Potency, µM (titrated, usually from 56.7 µM), hits mostly cytotoxic. 0.49% of 400,000 active. AID 651635; also: nearly all actives have a fitted effect of over 40% in size
TGFb inhibitor = inhibitors of TGF-b signaling; HepG2 CAGA-GFP TGF-b/SMAD3 reporter, GFP fluorescence, 18 h; TGF-beta stimulated, 500 pg/mL final; Potency, µM (titrated, usually from 46.1 µM), usual class: inhibitors; 1.2% of 410,000 active; AID 588855; also: nearly all actives have a fitted effect of over 65% in size
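Per well, imaged GFP fluorescence of HEPG2 CAGA-GFP cells gives the signal; cells get compound, then TGF-beta (500 pg/mL final), 18 h at 37 degrees C; %Activity versus -TGF-beta and +DMSO controls.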
DT40 TDP1 CPT = DT40-hTDP1 cell growth loss with CPT; 12% of 420,000 active; chicken DT40 Tdp1-/-;hTDP1 cells + 20 nM CPT, ATP luminescence, 48 h; Potency, µM (titrated, usually from 46.2 µM), usual class: inhibitors; AID 686979; also: nearly all actives have a fitted effect of over 55% in size
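Chicken DT40 Tdp1-/- cells stably complemented with human TDP1 were seeded at 400 cells/well in medium containing 20 nM camptothecin, exposed to pin-transferred compounds, and grown at 37 °C for at least 48 hr. Viability was read as ATP luminescence.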
ATXN2 expr inh = ATXN2 expression inhibition; Potency, µM (highest dose often 57 µM), hits mostly inhibitors; 0.72% of 360,000 active; HEK-293 ATXN2-luciferase reporter, luminescence, 24 h; also: nearly all actives have a fitted effect of over 55% in size
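ATXN2-luciferase reporter cells (luciferase flanked by upstream and downstream ATXN2 gene portions) were treated 24 h at 37 °C with compounds at up to 57 uM. SteadyGlo luminescence gave expression; GF-AFC fluorescence gave viability.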
HepG2 tox = kills HepG2 cells in TGF-b inhibitor counter-screen. HepG2 CAGA-GFP viability, ATP luminescence, 18 h. Potency, µM (highest dose often 46.1 µM), most hits filed as cytotoxic. 0.76% of 410,000 active
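CellTiter-Glo luminescence gave cytotoxicity after 18 hours at 37 degrees C. The cells were HepG2 CAGA-GFP in 1% FBS DMEM, stimulated with 500 pg/mL TGF-beta after compound addition. %Activity was normalised to no-cell wells (complete cell-killing) and DMSO (no toxicity), and curves were fitted and classified.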
Numbers stand for hits; 0 = inactive; ? = inconclusive; - = no result shown; ! = repeats disagree. Calls follow the shape of the dose curve; as a rule, active = well fitted curve in the direction sought with a large enough effect; inconclusive = small, poorly fitted or top-dose-only effect, or another doubt; inactive = no such curve, though single readings can be large; an effect the other way counts as inactive or inconclusive.

SMILES	DT40 TDP1 no CPT	ATXN viability	TGFb inhibitor	DT40 TDP1 CPT	ATXN2 expr inh	HepG2 tox
CCC(=O)Nc1ccc2nc(C3CC3)n(Cc3ccc(C(C)(C)C)cc3)c(=O)c2c1	15µM	0	0	18µM	0	0
COc1ccc(/C=C2\SC(N3CCCCC3)=NC2=O)cc1	?	0	0	11.6µM	0	0
CC(C)Oc1ccc(CCC(=O)NNC(=S)Nc2ccccc2)cc1	18µM	0	0	0	0	0
O=C(NCCn1cc(SCc2ccc(C(F)(F)F)cc2)c2ccccc21)c1ccccc1F	?	?	?	?	?	0
COc1ccccc1OCCn1cc(C(=O)c2ccco2)c2ccccc21	18µM	0	0	?	0	0
CN(C)c1ccc(NC(=O)CCN2C(=O)c3cccc([N+](=O)[O-])c3C2=O)cc1	0	0	0	0	0	0
CCOc1ccc(NC(=O)c2ccc(N3CC4CC(C3)c3cccc(=O)n3C4)c(NC(=O)c3cccnc3)c2)cc1 (stereo not given)	0	0	0	0	0	0
CCOC(=O)C1(C)CCCCCN1C(=O)c1ccc(C(=O)OC)cc1 (stereo not given)	?	0	0	?	0	0
O=S(=O)(NCCOCC(F)(F)C(F)F)c1ccc2oc3ccccc3c2c1	13µM	0	?	26µM	0	0
COc1ccc(N2CCN(C(=O)Cc3noc4ccc(C)cc34)CC2)cc1	?	0	0	?	0	0
O=C(NC1CCN(Cc2ccccc2)CC1)c1ccc(Cn2c(=S)[nH]c3ccc(N4CCOCC4)cc3c2=O)cc1	?	-	0	?	0	0
COc1ccccc1N(CC(=O)Nc1cc(C)cc(C)c1)S(C)(=O)=O	?	0	0	?	0	0
Cc1ccc(-n2nc(C)c(C3(O)C(=O)N(C)c4ccccc43)c2N)cc1 (stereo not given)	?	0	0	?	0	0
CC(C)NC(=O)c1ccc(OC2CSC2)cc1	0	0	0	0	0	0
COC(=O)c1scc(-c2ccc(C)cc2)c1S(=O)(=O)N1CCN(c2cccc(Cl)c2)CC1	18.4µM	0	0	18.4µM	0	0
CC1=NN(c2ccccc2)C(=O)/C1=C/C=C/C=C/N(C)C	?	14.1µM	0	?	?	0
COc1ccc(C(=O)/C=C/c2cn(CC(O)CN3CCN(C)CC3)c3ccccc23)cc1OC (stereo not given)	?	-	?	?	0	0
COc1cccc(/C=N/NC(=O)CSCC(=O)Nc2ccccc2)c1O	3.16µM	0	0	4.47µM	28.2µM	0
O=C(COC(=O)C1CCN(S(=O)(=O)c2ccccc2)CC1)NCCc1ccccc1	0	?	0	0	-	0
CC1CCC(NC(=O)CN(C)S(=O)(=O)c2cccc3cccnc23)CC1 (stereo not given)	0	0	?	0	-	0
CCn1c(=O)c(C(=O)CN(C)CC(=O)Nc2cccc(F)c2)c(N)n(Cc2ccccc2)c1=O	?	0	0	?	0	0
COc1ccc(-c2nc(CN3CCN(c4cc(C)nc(C)c4)CC3)c(C)o2)c2ccccc12	?	?	?	0	11µM	0
COc1ccc(C(=O)Nc2ccc(S(=O)(=O)N3CCCCC3C)cc2)c(OC)c1OC (stereo not given)	16µM	0	?	18µM	0	0
CCN(CC)CCCNC(=O)c1ccc2c3n(nc2c1)-c1ccc(Cl)cc1CO3	16µM	?	?	?	?	0
CC(C)[C@@H]1O[C@H](CCc2ccccc2)CC2=C1C(=O)OC(C)(C)O2	15µM	0	-	15µM	0	-
O=C(COC(=O)C1CC1)Nc1ccc(Cl)cn1	0	0	0	0	-	0
COCCn1c(=O)cnc2cnc(N3CCN(C)CC3)nc21	0	-	-	23µM	-	-
CCNC(=O)C1(C)CCN(C(=O)c2cccc(OC(F)(F)F)c2)C1 (stereo not given)	0	0	0	0	0	0
